In the library only some 7.2% were active in any assay of this set; here they are far more common.
MARV entry inh: qHTS for inhibitors of binding or entry into cells for Marburg Virus | Marburg virus pseudotyped entry inhibition, cell reporter | Potency, µM (top dose mostly 37.8 µM), for inactives: at the highest dose activity change, negative = inhibition, actives largely listed as inhibitors | 300,000 tested, 1.8% active | AID 540276, 2011; calls by dose curve; tested in HEK293 cells
Sm TGR block: qHTS Assay for the Inhibitors of Schistosoma Mansoni Peroxiredoxins; Schistosoma mansoni thioredoxin glutathione reductase (TGR), Q962Y6; purified TGR, DTNB reduction, TNB absorbance 405 nm; Potency, µM (doses to about 114 µM), inactives show at the top dose activity change, negative = inhibition, usual class: inhibitors; 360,000 tested, 3% active; AID 485364, 2010; further: nearly all actives have a fitted effect of over 60% in size
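TGR 20 nM + NADPH 100 uM (dispensed conc.), cpd preinc 15 min RT; start with NADPH (500 uM addition) then DTNB (15 mM addition). Kinetic TNB absorbance, 405 nm filter. Four-parameter Hill fit across titration.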
FMDV antiviral: High Throughput Screening for Foot and Mouth Disease Virus Antivirals; Potency, µM (series often up to 57.9 µM), for the others: top-dose activity change, negative = inhibition, actives largely listed as inhibitors; 410,000 tested, 1.2% active; FMDV antiviral cell-based qHTS; calls by dose curve; tested in HEK293T cells; further: read-out not given here; nearly all actives have a fitted effect of over 45% in size
HCV inh: qHTS Assay for Inhibitors of Hepatitis C Virus (HCV). Huh7.5.1 HCVcc-Cre infection, luciferase reporter, 44 h. Potency, µM (highest dose often 41.8 µM), inactives show at the highest dose activity change, negative = inhibition, usual class: inhibitors. 340,000 tested, 3.4% active
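After 44 h co-culture of compound, cells and HCVcc-Cre (~0.5 moi), substrate is added for 15 min at room temperature and luciferase measured over 15 sec. Cells were seeded at 1,000/well and pre-cultured 4 h.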
Lassa entry inh: qHTS for Inhibitors of binding or entry into cells for Lassa Virus; 300,000 tested, 1.2% active; Lassa virus pseudotype entry inhibition, cell reporter; AID 540256, 2011; Potency, µM (titrated, usually from 37.9 µM), for the others: at the highest dose activity change, negative = inhibition, hits mostly inhibitors; calls by dose curve; tested in HEK293 cells; further: nearly all actives have a fitted effect of over 50% in size
RE007 growth inh: qHTS Assay for Inhibitors of the HIV-1 protein Vpr; AID 651644, 2012; Potency, µM (series often up to 92.2 µM), for the others: at the highest dose activity change, negative = less growth, most hits filed as inhibitors; 360,000 tested, 0.21% active; S. pombe RE007 Vpr strain, BacTiter-Glo ATP luminescence, 24 h; active means well fitted falling curve with a large enough effect; inconclusive means small, poorly fitted or top-dose-only effect; inactive means no such curve, though single readings can be large or run the other way; further: nearly all actives have a fitted effect of over 50% in size
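Fission yeast RE007 carrying one integrated HIV-1 vpr copy, seeded at OD 0.01 in PMG+AL medium with 23 nL pinned compound. Grown 24 h at 30 degrees; viability read by BacTiter-Glo luminescence after 5 min.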
Numbers without * were called inactive; ? = inconclusive; nt = no result shown; [ ] = another dose, or the depositor's remark. Unless noted, the call rests on the fitted dose curve; in most records, active means well fitted curve in the direction sought with a large enough effect; inconclusive means small, poorly fitted or top-dose-only effect, or another doubt; inactive means no such curve, though single readings can be large; an effect the other way counts as inactive or inconclusive. On the % scale 0 is the no-effect control and ±100 the full control effect; potency means the concentration at half of the fitted maximal effect.

SMILES	MARV entry inh	Sm TGR block	FMDV antiviral	HCV inh	Lassa entry inh	RE007 growth inh
O=C(COC(=O)/C=C/c1ccccc1)NC1CCS(=O)(=O)C1 (configuration not stated)	nt	-2%	2%	16%	nt	-16%
Fc1cccc2sc(Nc3nnc(-c4ccco4)o3)nc12	?	40µM*	-12%	3%	?	-25%
O=C(CCl)Nc1ccccc1C(=O)c1ccccc1	nt	35µM*	?	?	nt	-8%
O=C(CSc1nnc(SCc2ccccc2)s1)N/N=C/C=C/c1ccco1	?	40µM*	-10%	10%	-6%	7%
CCOC(=O)c1cc(-c2ccccc2)n(CC(=O)Nc2ccc(CC)cc2)c1C	nt	9%	6%	nt	0%[46.1 µM]	nt
O=C(O)c1ccc(Nc2nc3c(s2)CCCC3)cc1	nt	nt	10µM*	9%	nt	-18%
Cc1ccc(CN2CCN(Cc3nc4ccccc4nc3C)CC2CCO)cc1 (configuration not stated)	nt	32µM*	-21%	-13%	nt	-12%
CCOC(=O)Cn1c(COc2ccccc2OC)[n+](C)c2ccccc21	nt	nt	-10%	?	nt	-18%
COc1cc(C2C3C(=O)N(Cc4ccccc4)C(=O)C3ON2c2ccccc2)cc(OC)c1OC (configuration not stated)	4%	-12%	-18%	-22%	7%	39%
Cc1ccc(-c2ccc(C(=O)Nc3ccccc3)o2)c2ccccc12	-19%	35µM*	27%	?	?	3%
CCOC(=O)c1c(C)[nH]c(C)c1C(=O)COC(=O)c1ccc(OC)cc1	18%[14.2 µM]	-10%	-14%	-10%	-11%	-8%
O=c1c2ccccc2sn1-c1ccccc1	?	6%	?	?	?	8.9µM*
O=C(NCc1ccco1)C(c1cccs1)N(C(=O)C1COc2ccccc2O1)c1cccc(O)c1 (configuration not stated)	-2%	35µM*	-11%	-17%	-14%	-1%
Cc1oc(-c2ccc(Cl)cc2)nc1CS(=O)CC(=O)NCc1ccccc1 (configuration not stated)	?	0%	8%	-5%	30%[46.1 µM]	-2%
CCN1C(=O)/C(=C\c2ccc(-c3cccc(C(=O)OC)c3)o2)SC1=Nc1ccc(C(=O)O)cc1	nt	-10%	nt	nt	nt	nt
Cc1ccc(S(=O)(=O)NC(=O)c2ccc(-c3ccc(C)c4ccccc34)o2)cc1	20%	?	6%	12%	19%	4%
O=C(NNc1c(Cl)cc(Cl)cc1Cl)c1cccc([N+](=O)[O-])c1	9%	-9%	-10%	10µM*	0%	7%
Brc1ccc(-c2csc(N3CCOCC3)n2)cc1	nt	19%	36%	11µM*	nt	-2%
Cc1oc(-c2cccc(Cl)c2)nc1CN1CCC(C(=O)NCCCN2CCN(c3ccc(F)cc3)CC2)CC1	?	-20%	?	nt	?	nt
CCOC(=O)c1c(CN2CCN(C)CC2)n(-c2ccccc2)c2cc(Br)c(O)cc12	nt	-3%	-2%	14µM*	nt	-8%
Nc1cccc(C#Cc2ccc3c(c2)C(=O)/C(=C/c2ccsc2)O3)c1	nt	nt	32%	2.5µM*	nt	-9%
CCOc1ccc(CN2CCc3nc(N4CCN(c5ccccn5)CC4)ncc3C2)cc1OC	nt	-17%	13µM*	nt	?	nt
Cc1ccc(C)c(C(=O)COc2ccccc2[N+](=O)[O-])c1	12%	-3%	6%	-3%	-1%	nt
Cc1ccc2nc(-c3ccc(NC(=O)COc4ccccc4)cc3)sc2c1	nt	3%	31%	nt	10%[46.1 µM]	nt
COc1ccc(S(=O)(=O)n2nc(-c3ccco3)nc2NCc2ccc(OC)c(OC)c2)cc1	-20%[46.1 µM]	-12%	2%	nt	-13%[46.1 µM]	nt
SMILES	MARV entry inh	Sm TGR block	FMDV antiviral	HCV inh	Lassa entry inh	RE007 growth inh
Cc1nc2ccc(NC(=O)c3ccc(Cl)c(NC(=O)c4cccs4)c3)cc2s1	?	-31%	-15%	10µM*	-29%	-18%
CCOc1ccccc1CNC(=O)CCc1cn(C)c2ccccc12	6.3µM*	2%	-11%	?	-11%[46.1 µM]	-4%
CC(=O)Nc1cccc(OCCCNC(=O)c2ccc(C(C)(C)C)cc2)c1	nt	5%	15%	10µM*	nt	4%
CCOc1ccccc1NC(=O)Cn1nnc(-c2ccc(OCC)c(OCC)c2)n1	?	-5%	nt	8.9µM*	?	-9%
Cc1ccc2nc(NC(=O)C3CCN(c4ncnc5sc(C)c(C)c45)CC3)sc2c1	8%	-1%	0%	9%	29%	18%
CCCCc1nc2ccccc2c(N)c1CCC (tested in a mixture with another compound)	18µM*	2%	?	-55%	?	-20%
CCc1ccc(S(=O)(=O)c2nnn3c2nc(N2CCN(c4ccccc4)CC2)c2cc(Cl)ccc23)cc1	2%[46.1 µM]	40%	-18%	nt	nt	nt
CCOC(=O)N1CCN(C(=O)c2ccc(CS(=O)(=O)c3ccccc3OC)o2)CC1	-13%	0%	-19%	13%	2%	2%
CC1(C(=O)NS(=O)(=O)c2ccccc2Cl)CCN1C(=O)Cc1cccs1 (configuration not stated)	nt	nt	-3%	nt	nt	1%[18.4 µM]
O=C(NC1(C(F)(F)F)NC(=O)N(Cc2ccco2)C1=O)c1cccs1 (configuration not stated)	12%	35µM*	-18%	-8%	?	0%
COc1cc(CNc2nc(C)c([N+](=O)[O-])c(C)c2C#N)cc(OC)c1OC	?	-3%	25µM*	6.3µM*	?	-1%
O=C1OC(c2cccs2)=N/C1=C/c1ccc(-c2cccc(C(=O)O)c2)o1	nt	22µM*	-1%	11%	nt	4%
O=C(Nc1ccccc1O)c1cc(S(=O)(=O)N2CCOCC2)ccc1Cl	-2%	-1%	0%	-4%	-12%	5%
O=C(Nc1ccc(NC(=O)c2cccs2)cc1)c1ccc(Cl)cc1	nt	1%	-2%	nt	-2%[46.1 µM]	nt
COCC(=O)N1CCC2(CCCN(C(=O)Nc3ccc(OC)cc3)C2)CC1	nt	nt	1%	nt	nt	nt
CCOC(=O)c1c(C)n(C)c2ccc(O)c(CN3CCC(C)CC3)c12	11µM*	-26%	-23%	?	?	28%
CCOc1cc(CNCCO)ccc1OCC(=O)NC(C)(C)C	5%[46.1 µM]	nt	-15%	-4%	17%	1%
CS/C(=C\[N+](=O)[O-])Nc1ccc(OC(F)(F)F)cc1	nt	0.28µM*	-23%	-23%	nt	-4%
CC(=O)c1ccc(S(=O)(=O)N2CCN(C(=O)c3ccc(-n4nc(C)c(Cl)c4C)cc3)CC2)cc1	nt	-13%	?	6.3µM*	nt	4%
CCCn1c(N)c(C(=O)CSc2ncc(C(F)(F)F)cc2Cl)c(=O)[nH]c1=O	?	1%	?	-9%	3.2µM*	11%
